Assay outcomes as filed in PubChem.
Cycloheximide cs: Cycloheximide Counterscreen for Small Molecule Inhibitors of Shiga Toxin; cell reporter, cycloheximide protein synthesis inhibition counterscreen; max response, %; 300,000 compounds, 12% hits; in the data active means max response mostly above about 13%, no sharp cut-off; inactive means mostly below about 14%; further: read at 38.3 µM for the half of the compounds with a filed dose
SARS PLP yeast: qHTS of Yeast-based Assay for SARS-CoV PLP | S. cerevisiae expressing SARS-CoV PLpro, growth rescue | Potency, µM (highest dose often 32.9 µM), hits mostly activators | 330,000 compounds, 0.19% hits; further: nearly all actives have a fitted effect of over 55% in size
NS1 function inh: qHTS Assay for Inhibitors of Influenza NS1 Protein Function. Potency, µM (titrated, usually from 46.1 µM). 270,000 compounds, 0.4% hits. AID 2326, 2010; further: actives are rising curves; nearly all actives have a fitted effect of over 50% in size
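OD600 was taken as the measure of yeast growth restored by compound in an NS1-expressing S. cerevisiae strain. Cells had been washed out of glucose medium and diluted 1:100 into galactose -URA medium, pH 6.0.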
Shiga toxin inh: A qHTS for Small Molecule Inhibitors of Shiga Toxin. Vero cells, Shiga toxin protein synthesis inhibition reporter. inhibition, % at 38.7 µM. 290,000 compounds, 9.2% hits; in the data active means inhibition mostly above about 28%, no sharp cut-off; inactive means mostly below about 43%
Each line names hits and unclear results; the compound was inactive in the other large screens. Only some compounds are listed: those with a hit (about 12% of all), similar ones and a draw of the others. Unless noted, the call rests on the fitted dose curve.

C/C(CCc1oc2ccc(Cl)cc2c1-c1ccc(C)o1)=N\O	none
CN(Cc1ccccc1)S(=O)(=O)c1ccc(Cl)c(C(=O)O)c1	none (no result: NS1 function inh)
Cc1nc2cc(NC(=O)N3CCC(c4ccccc4)C3)ccc2n1C (stereo not drawn)	Cycloheximide cs 27.4, Shiga toxin inh 98.7
Cc1ccc(C(=O)O/N=C(\N)c2nonc2N)cc1	Cycloheximide cs 46.9, Shiga toxin inh 50.9
O=C(O)CCCCCNC(=O)Cn1nnc2ccccc2c1=O	none
CCOc1cc(/C=C2\SC(=N)N(c3nonc3N)C2=O)ccc1OCCN1CCOCC1	Cycloheximide cs 14.1
COC(=O)c1ccc(CN2CCN(CCC(C)C)C(CCO)C2)cc1 (stereo not drawn)	none
O=C(N/N=C/c1ccccc1Cl)c1cccc(F)c1	Cycloheximide cs 78, Shiga toxin inh 97
Cc1cccc(-c2noc(C3CCCCC3)n2)c1	Cycloheximide cs 55, Shiga toxin inh 198 (no result: SARS PLP yeast)
Cc1ccn(C(=O)c2ccc(NC(=O)CC(C)C)cc2)n1	Cycloheximide cs 15.0
CC1(C)Cc2nc3sc4c(=O)n(Cc5ccccc5)cnc4c3cc2CS1	none
Cn1c(CN2CCN(C(=O)c3ccccc3)CC2)nc2cc([N+](=O)[O-])ccc21	Cycloheximide cs 18.6, Shiga toxin inh 46.2
CC(C)NC(=S)NC(=O)/C=C/c1ccc(F)cc1	SARS PLP yeast inconclusive
CN(c1ccc(C(=O)N2CCOCC2)cc1[N+](=O)[O-])C1CCCCC1	Cycloheximide cs 48.3, NS1 function inh inconclusive, Shiga toxin inh 94.5
COc1ccc(NC(=O)C2CC(c3c(F)cccc3Cl)=NO2)cc1OC (stereo not drawn)	Cycloheximide cs 21 (no result: Shiga toxin inh)
O=C(Nc1cccc(Cl)c1)N1CCc2ccccc2C1	Cycloheximide cs 34.1, Shiga toxin inh 34.6
CCOC(=O)c1c(C)[nH]c(C(=O)COC(=O)CNC(=O)c2ccccc2Cl)c1C	Cycloheximide cs 56.1, Shiga toxin inh 108.9
O=C(COc1ccccc1O)N1CCN(C(=O)c2ccco2)CC1	none
COc1ccc(C(=O)Nc2cccc(-c3cc4ccccc4oc3=O)c2)cc1[N+](=O)[O-]	none
O=C(COc1ccc2c(c1)OCO2)Nc1ccccc1C(F)(F)F	Cycloheximide cs 31.4, Shiga toxin inh 86.9
O=C(CSc1nnc(-c2ccc3c(c2)OCO3)o1)Nc1ncc(Cl)cc1Cl	Cycloheximide cs 19, Shiga toxin inh 31
CCCOc1ccc(/C=N/NC(=O)CSc2ccccn2)cc1OC	Cycloheximide cs 36, Shiga toxin inh 85
Clc1ccc(-c2nnsc2SCc2ccccc2)cc1	Cycloheximide cs 44, Shiga toxin inh 49
O=C(COC(=O)CCC(=O)c1ccc2c(c1)OCCO2)NCc1ccc2c(c1)OCO2	none
O=C(/C=C/c1ccc2ccccc2c1)c1ccoc1	Cycloheximide cs 34, Shiga toxin inh 53
O=C(CSc1cccc[n+]1[O-])Nc1ccc(N2CCOCC2)cc1	none (no result: NS1 function inh)
CC1CCc2sc(-c3n[nH]c(=S)o3)cc2C1 (stereo not drawn)	Cycloheximide cs 19, Shiga toxin inh 41
COc1cc(C(=O)N/N=C(\C)c2ccc3c(c2)OCO3)cc(OC)c1OC	none
COc1cc(C(=O)NCCOc2ccccc2C)c(Br)c(OC)c1OC	none
COc1cccc(NC(=O)c2ccc3c(c2)OCO3)c1	Cycloheximide cs 32, Shiga toxin inh 63
CSc1ccccc1OCc1cc(C(=O)NC2CCc3ccccc32)no1 (stereo not drawn)	NS1 function inh inconclusive
CC(C)c1nc(SCC(=O)NCC2CCCO2)c2c(=O)n(C)c(=O)n(C)c2n1 (stereo not drawn)	SARS PLP yeast inconclusive
Clc1ccc(-c2nnc(-c3ccco3)o2)cc1	Cycloheximide cs 42, Shiga toxin inh 91
O=[N+]([O-])c1ccc(C2=Nn3c(nnc3-c3ccc(Cl)cc3)SC2)o1	none (no result: Cycloheximide cs, SARS PLP yeast, Shiga toxin inh)
CC(=O)Nc1ccc(OCCOc2ccc(NC(C)=O)cc2)cc1	none
O=C(CS(=O)c1ccc(F)cc1)N1CCOCC1 (stereo not drawn)	none
O=c1cc(-c2cccs2)oc2ccc(Cl)cc12	Cycloheximide cs 37, Shiga toxin inh 59
Cc1ccc(-n2ncc3c(SCC(=O)NNC(=O)c4ccco4)ncnc32)cc1	none
Nc1ccccc1C(=O)N1O[C@@H]2C=C[C@H]1CC2	none (no result: Cycloheximide cs, NS1 function inh, Shiga toxin inh)
Cc1cc2oc(=O)cc(CN3CCCCC3)c2cc1O	Cycloheximide cs 27.3
O=C(CSc1nccc(=O)[nH]1)NCc1ccco1	none
O=C(COC(=O)C1=COCCO1)Nc1ccc(Oc2ccccc2)cc1	none
Cc1ccc(Nc2nc(N)nc(CSC(=S)N3CCOCC3)n2)c(C)c1	Cycloheximide cs 34, Shiga toxin inh 72
O=C(ONC1=NCCCCC1)c1cccc([N+](=O)[O-])c1	none
COc1ccc(-n2ncc3c2CC(C)(C)CC3NC(=O)Cc2nonc2C)cc1 (stereo not drawn)	none
